Test results from ChEMBL document CHEMBL3988442, “University of Dundee, Small-Polar-MMV Screening Library” (2021).
Hit rate of the full screen: of about 48,000 compounds, about 13,000 (27%) showed an effect of 50% or more. Some of the results follow.

Each molecule was assayed on Wolbachia pipientis (assay: Anti-Wolbachia Cell-Based Screen). Conditions: 5 µM.
Type: functional
Parameters: scale not given: in the data most compounds retested in dose-response had high values

SMILES	Percent Effect
COc1ccc2[nH]cc(C(=O)N3C[C@@H](O)[C@H](NS(C)(=O)=O)C3)c2c1	146.2%
O=C(CCN1CCc2c(ncn2C2CC2)C1)NC1CCCC1	116.5%
CN(C(=O)Nc1cccc(C#N)c1)C1CCN(c2ccccn2)CC1	-13.99%
CO[C@@H]1CCN(Cc2nccs2)C[C@@H]1Cc1cccc(C)c1.O=C(O)C(F)(F)F	-16.54%
CCN1CCC(NC(=O)CNC(C)Cn2cccn2)CC1 (centres undefined)	5.956%
Cc1noc(C(C)N2CCN(CCc3ccncc3)CC2)n1 (centres undefined)	-4.658%
CC(O)c1cccc(N2CCC3(CC2)Nc2ccccc2NC3=O)n1 (centres undefined)	0.04909%
Fc1ccc(-c2nc(CNC3CCc4ncnn4C3)co2)cc1 (centres undefined)	119.4%
CC(=O)NC1CCCN(C(=O)NCc2cc[nH]n2)C1 (centres undefined)	125.6%
O=C(NCCc1ccccn1)N1CCSC2(CCCCC2)C1	2.458%
Cc1ccsc1CCNC(=O)CCC1CCCCN1C (centres undefined)	3.946%
CCC(Nc1nc(C(C)C)nc2c1cnn2C)c1ccc(O)cc1 (centres undefined)	-13.26%
Cc1nn(C)c(C)c1C1CCCN1C(=O)CCNc1ncccn1 (centres undefined)	2.112%
CN(C)C(=O)C1(C)CN(Cc2cn(C)c3ccc(F)cc23)CCO1 (centres undefined)	142.1%
CCN(CC(C)O)C(=O)Nc1cnn(CCOC)c1 (centres undefined)	-12.18%
CCN(CC)CCNC(=O)c1cnc(-c2ccccc2)nc1	14.16%
NC(=O)c1cnn2c1NCC(CNCCc1ccco1)C2 (centres undefined)	-4.106%
CC(CNC(=O)N1CCN(c2ncccn2)CC1)Cc1cccs1 (centres undefined)	-35.53%
CCc1nc(CN2CCCN(C(=O)CCSC)CC2)cs1	-7.739%
COCCN1CCN(c2nc(C3CCCC3)nc3c2cnn3C)CC1	8.561%
N#Cc1ccc(CC(=O)N2CCC(Nc3cccnn3)CC2)cc1	101.7%
CC(C)(C)OC(=O)N1CCCC[C@H]1C(=O)NCc1nccs1	1.043%
O=C(Nc1cn[nH]c1)NC1CCN(c2ccccc2OC(F)F)C1 (centres undefined)	-20.77%
CC(OCC1CC1)C(=O)NCc1ccc(Cn2ccnc2)cc1 (centres undefined)	-1.593%
N#Cc1ccc(OCCCN2CCOC(Cn3cncn3)C2)cc1 (centres undefined)	94.1%

SMILES	Percent Effect
O=C(NCc1cc[nH]n1)N1CCC(Oc2ccccc2Cl)CC1	-25.2%
Cc1cc(C(=O)N2Cc3ccccc3OC3(CCOCC3)C2)nc(N)n1	-4.105%
COc1ccc(Oc2nccnc2C2CCN(C(C)=O)CC2)cc1	88.85%
CCC(CO)N(Cc1ccccn1)C(=O)c1ccc2c(c1)CCO2 (centres undefined)	6.403%
O=C(CNc1ccc(F)cc1OCC(F)(F)F)NCC(F)(F)F	-7.353%
CC(C)(C)c1nnc(CN2CCN(S(C)(=O)=O)CC2)o1	12.09%
CN(Cc1ccccc1)c1ccc(C(F)(F)F)cn1	3.007%
COc1cc(C)c(CNC(C)c2csc(C)n2)cc1OC (centres undefined)	-9.97%
COCCC1(CO)CCCN(Cc2ccc(C#N)cc2)C1 (centres undefined)	0.3825%
COCCN1CCN(C(=O)C2CC=CC2)Cc2cccnc21	-8.576%
O=C(C1CCCC1)N1CC[C@]2(O)CCN(Cc3ncccn3)C[C@@H]2C1	-5.051%
NC(=O)c1cc2c(nc1-c1ccc3c(c1)CCO3)CCC2	1.16%
NC(=O)CC1CCN(c2cncc(OCc3ccccc3)n2)CC1	92.73%
O=C1CC2(CCN(Cc3ccc4cccc(O)c4n3)CC2)CN1	-6.934%
O=c1[nH]c(-c2ccc(F)cc2)nc2c1CCNC2	-26.62%
CSCCC(Nc1nc(C)cc(C)n1)C(=O)NC(C)(C)CO (centres undefined)	99.02%
CS(=O)(=O)c1cccc(C(=O)NCC2Cc3ccccc3O2)c1 (centres undefined)	-50.83%
Cc1noc2nc(C3CCCN(Cc4cccnc4)C3)cc(C(F)F)c12 (centres undefined)	110%
COc1cccc([C@H]2CN(C(=O)c3cc(C)on3)C[C@@H]2N)c1	-12.5%
Cc1noc(C)c1CN1CCc2ncc(CN3CCCC3)n2CC1.O=C(O)C(F)(F)F.O=C(O)C(F)(F)F	-7.49%
O=C(CCCc1nnc(-c2ccccc2)o1)N1CCN(CCO)CC1	-6.561%
CCN(Cc1cccc(F)c1)c1ccc2nnnn2n1	20.24%
O=C(NC1CCNC1)C1(N2CCCCC2)Cc2ccccc2C1 (centres undefined)	108.7%
O=C(NCC1CC1)c1nc(COc2ccc3c(c2)OCO3)no1	5.191%
Cc1ccc(C(=O)N2CC[C@H](Oc3cccnc3C)[C@@H](O)CC2)s1	123.3%

SMILES	Percent Effect
CC[C@H]1CN(C(=O)C2CC2)CC[C@H]1CC(=O)NCCN1CCOCC1	0.8633%
Cc1nn(C)c(Oc2ccc(Cl)cc2)c1CN1CCC(CN)C1 (centres undefined)	-7.014%
O=C1CC2(CCSC2)C(=O)N1Cc1ncc(-c2ccccc2)o1 (centres undefined)	-14.26%
CCn1ccnc1CN1CCN(Cc2ccc(C)o2)[C@@H]2CS(=O)(=O)C[C@@H]21	98.63%
CC1(C)CN(C(=O)c2ncc(F)cc2F)CCC1(O)CN1CCOCC1 (centres undefined)	-6.83%
Cc1ccc(C(=O)N2CCCCC2c2[nH]ncc2S(C)(=O)=O)cn1 (centres undefined)	107.9%
CN1CC[C@]2(CN(CC3CCOCC3)C[C@H]2c2ccccc2)C1=O.O=C(O)C(F)(F)F	123.3%
CC(C1CCN(Cc2cnn(C)c2C2CC2)CC1)N(C)C (centres undefined)	-2.941%
Cc1nc(CN2CCN(c3ccc(Cl)cn3)CC2)no1	102.8%
Cc1cc(S(=O)(=O)Nc2cccc(OC(F)F)c2)sc1C(=O)O	-5.292%
O=C(Nc1cc(-c2ccncc2)no1)C1CC1	-3.278%
Cc1ncc(CN2CCOCC2)c2cc(C(=O)c3ccc(Br)cc3)oc12.Cl	126.2%
CN(C)CCN1CCCC12CCCN(Cc1ccoc1)C2.O=C(O)C(F)(F)F.O=C(O)C(F)(F)F.O=C(O)C(F)(F)F (centres undefined)	19.5%
CCOCCC(=O)NCCNc1nccc(C(F)(F)F)n1	-1.225%
CCOc1ncccc1CNC(=O)Nc1ccc(CC)cc1	115%
CC(Cn1cccn1)NC(=O)Nc1ccccn1 (centres undefined)	102.9%
CC(C)Oc1ncc(C(=O)N2CCC(NC(=O)C3CC3)CC2)cc1Cl	-2.3%
COCC(=O)NCc1cc(=O)n2c(n1)CN(Cc1ccoc1)CCC2	84.57%
CNC(=O)C1CCN(C(=O)NCc2ccc(C)n2C)CC1	-3.399%
CSc1ccc(CN(C(=O)c2cc[nH]n2)C2CC2)cc1	-13.27%
CNC(=O)C(CC(C)C)NC(=O)c1cccc(-c2n[nH]c(C)n2)c1 (centres undefined)	-1%
O=C(c1cc(F)ccc1F)C1CCN(C(=O)c2cccnc2O)CC1	-3.966%
Cc1cccc(CN2C[C@@H]3OCCN(CC(=O)N(C)C)[C@@H]3C2)c1.O=C(O)C(F)(F)F	97.29%
CN(Cc1ccc(-n2cccn2)cc1)C[C@@H]1CCCN2CCCC[C@H]12	18.72%
CCOc1ccc(CNC(=O)c2cnc(OC)nc2)cc1	-7.599%

SMILES	Percent Effect
CN(Cc1ccco1)[C@@H]1CN(CC2CCOCC2)[C@@H]2CCCO[C@H]12.O=C(O)C(F)(F)F.O=C(O)C(F)(F)F	6.763%
CC(C)(C)c1cc(C[C@H]2CNCC[C@H]2CC(=O)NCc2cccs2)no1	1.711%
c1cc(CNCc2ccnc(N3CCOCC3)c2)c2c(c1)OCCO2	-3.552%
CC(C)n1nc(CN2CCCCC2)c2c1CN(C(=O)c1ccno1)C2.O=C(O)C(F)(F)F	85.62%
Nc1cc(N2CCCC(Cc3ccc(F)cc3F)(C(=O)O)C2)ncn1 (centres undefined)	-0.2204%
CN(Cc1cccc(O)c1)C(=O)c1ccc(CCC(C)(C)O)cc1	-13.77%
CCN(CCc1nc2cc(C)ccc2[nH]1)C(=O)[C@@H](N)COC	2.321%
N#Cc1cc(N2CCC(S(N)(=O)=O)CC2)c2ccccc2n1	-5.494%
O=C(c1ccc[nH]1)N1CCC2(CC1)C(=O)Nc1ccccc12	-2.806%
CN(CCCc1nccn1C)C(=O)C1CCN(C(=O)C2CCCC2)CC1	-7.854%
CC(C(=O)N1CCn2cncc2C1)N1CCCC1 (centres undefined)	4.282%
N#Cc1cccc(C(=O)N2CC[C@H]3[C@H]2CCN3CC2CCOCC2)c1.O=C(O)C(F)(F)F	-18.46%
CCn1c(C2CCCN(Cc3ccnc4ccccc34)C2)nn(C)c1=O (centres undefined)	0.7157%
CCc1nnc(CN2CCCC2Cn2cc(C)cn2)o1 (centres undefined)	107.1%
CCOCCNC(=O)Nc1ccc(OCc2noc(C3CC3)n2)cc1	-0.9885%
Cc1ccc2c(c1)C(NC(=O)N(C)C)CC21CCN(C)CC1.O=C(O)C(F)(F)F (centres undefined)	102.1%
Cc1ccc(OC(C)CNC(=O)c2c[nH]nn2)cc1 (centres undefined)	4.97%
O=C(O)C(F)(F)F.O=S(=O)(C1CC1)N1C[C@H]2CCC[C@@]2(COc2ccccn2)C1	2.736%
CC(C)(C)OC(=O)N1CCC(NC2CC2)CC1	-10.91%
CCn1ccc(-c2cc(NCCCOc3ccccc3C)nc(C)n2)n1	161.9%
O=C(CN1CCOC(c2ccc(Cl)s2)C1)NCc1ccco1 (centres undefined)	16.69%
Cn1nccc1CNC(=O)Nc1cc(C(F)(F)F)c[nH]c1=O	-6.749%
CN1CCN(c2nc(O)cc(Cc3ccccc3F)n2)CC1	156.6%
CN(C)CCOCC1CN(C(=O)c2cccnc2)Cc2ccnn2C1 (centres undefined)	-7.083%
